Compound activity: PubChem, several laboratories
DNA FID counter: compounds displacing fluorescent DNA intercalator, primary screen, artefact control for HCV NS3 helicase inhibitor project, biochemical, FID fluorescence; DNA fluorescent intercalator displacement; inhibition, % at 7.9 µM; hit rate 0.17% among 290,000; AID 1845, 2009; in the data active means inhibition above about 37%;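 further: higher means more ethidium bromide displaced from hairpin DNA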
ANO1 block: TMEM16A chloride channel inhibitors, primary screen, cell-based, HTS | normalized B-score (activity score, 25-100; higher = stronger inhibition) at 10 µM | Anoctamin-1 (Mus musculus), Q8BHY3 | HEK293 TMEM16A/YFP iodide influx fluorescence, ionomycin | hit rate 1.2% among 310,000;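 active means ratio plate-corrected score three or more library SD toward inhibition, starting fluorescence score within five deviations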;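 further: score derived from kinetic fluorescence span divided by baseline fluorescence per well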
ANO1 activ: TMEM16A chloride channel activators or potentiators, primary screen, cell-based, HTS; hit rate 0.3% among 340,000; Anoctamin-1 (Mus musculus), Q8BHY3; B-score at 10 µM; HEK293 TMEM16A/YFP-H148Q/I152L, iodide quench fluorescence; active compounds read low; AID 623877, 2012;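 active means fluorescence-ratio B-score plate-corrected deviation score at least 3 library SD below zero, with starting fluorescence score within 5 deviations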;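 further: channel opened by trigger with iodide after compound preincubation; score built on the fluorescence ratio of max minus min over baseline; more negative score means more quench and so TMEM16A activation or potentiation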
PP1 inh: PP1-alpha phosphatase inhibitors, primary screen, counter-screen for PP5 inhibitor project, biochemical, fluorescence, OMFP substrate, single point; purified PP1alpha; AID 2235, 2010; inhibition, % at 6.7 µM; hit rate 0.9% among 320,000; Serine/threonine-protein phosphatase PP1-alpha catalytic subunit (Homo sapiens), P62136;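 active means inhibition above the mean inhibition of all tested compounds plus 3 SD, computed separately for each screening campaign, cut at about 15% in these data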
PREPL inh: PREPL enzyme inhibitors, primary screen, biochemical, fluorescence polarization | recombinant PREPL, fluorescence polarization activity-based probe | inhibition, % at 5.96 µM | hit rate 0.68% among 320,000; in the data active means inhibition above about 43%
Target sequence (Q4J6C6 whole entry, looked up): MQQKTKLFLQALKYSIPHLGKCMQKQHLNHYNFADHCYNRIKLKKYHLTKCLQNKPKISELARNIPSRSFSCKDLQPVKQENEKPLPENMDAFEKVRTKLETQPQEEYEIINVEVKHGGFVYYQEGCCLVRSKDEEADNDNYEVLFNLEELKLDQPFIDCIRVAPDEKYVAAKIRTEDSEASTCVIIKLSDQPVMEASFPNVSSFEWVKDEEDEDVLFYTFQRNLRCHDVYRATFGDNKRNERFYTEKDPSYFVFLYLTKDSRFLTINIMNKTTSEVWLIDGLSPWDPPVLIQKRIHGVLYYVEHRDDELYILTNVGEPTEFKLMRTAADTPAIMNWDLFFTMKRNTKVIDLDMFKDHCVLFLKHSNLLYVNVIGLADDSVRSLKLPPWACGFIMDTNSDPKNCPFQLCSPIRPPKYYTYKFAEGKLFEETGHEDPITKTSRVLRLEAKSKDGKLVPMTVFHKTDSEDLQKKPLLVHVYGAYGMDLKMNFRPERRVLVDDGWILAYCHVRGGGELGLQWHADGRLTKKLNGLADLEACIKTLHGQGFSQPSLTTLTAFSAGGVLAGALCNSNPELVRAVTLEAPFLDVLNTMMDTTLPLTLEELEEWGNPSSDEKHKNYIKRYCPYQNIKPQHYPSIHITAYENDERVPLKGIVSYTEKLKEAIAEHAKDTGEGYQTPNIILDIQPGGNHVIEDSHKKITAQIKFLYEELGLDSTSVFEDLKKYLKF
PP5 inh: PP5 phosphatase inhibitors, primary screen, biochemical, fluorescence; purified PP5c, OMFP substrate fluorescence; inhibition, % at 6.7 µM; hit rate 0.18% among 320,000; AID 1987, 2009;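 active means inhibition above the campaign's mean inhibition across all tested compounds plus 3 SD, cut at about 9.5% in these data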
Of the large screens only hits and unclear results are named; the others gave an inactive call. In the library only some 2.7% were active in any assay of this set; here they are far more common.

CCOc1cc(CNCCc2ccc(S(N)(=O)=O)cc2)ccc1OCc1ccccc1	none
COc1ccc(C(=O)NNC(=S)NC(=O)c2ccc(Cl)cc2)cc1	ANO1 block 100 (no result: DNA FID counter)
O=C(O)COc1ccccc1/C=N/NC(=O)CN1CCN(Cc2ccc(Cl)cc2)CC1	none
CN(C)c1ccc(C(C(=O)NC2CCCC2)N(C(=O)c2csnn2)C2CC2)cc1 (stereo unspecified)	none
COc1ccc(NC(=O)c2ccc(COCC(F)(F)F)cc2)cc1OC	none
O=C(Nc1ccccc1C(=O)N1CCN(c2cccc(Cl)c2)CC1)C1=CSCCO1	ANO1 activ -28
O=c1c2ccccc2nc(-c2ccc(Cl)cc2Cl)n1O	none
O=C(CCc1ccccc1)N=C1SC2CS(=O)(=O)CC2N1c1cccc(F)c1 (stereo unspecified)	none
C/C=C(\C)C(=O)OC1[C@H](OC(C)=O)C2(CO)C(CC1(C)C)C1=CCC3C4(C)CCC(O[C@@H]5O[C@H](C(=O)O)[C@@H](O[C@@H]6O[C@H](CO)[C@@H](O)[C@H](O)[C@H]6O)[C@H](O)[C@H]5O[C@H]5O[C@H](CO)[C@@H](O)[C@H](O)[C@H]5O)[C@](C)(CO)C4CCC3(C)[C@]1(C)C[C@H]2O (stereo partly specified)	ANO1 activ -16 (no result: DNA FID counter, ANO1 block, PP1 inh, PREPL inh, PP5 inh)
N#Cc1ccc(C2=NC(C(F)(F)F)(C(F)(F)F)c3c(n(Cc4ccco4)c(=O)[nH]c3=O)N2)cc1	ANO1 block 100
CCOc1ncccc1C(=O)Nc1ccc(OC)c(S(=O)(=O)N2CCOCC2)c1	none (no result: DNA FID counter, ANO1 block, PP1 inh, PREPL inh, PP5 inh)
COC/C=C/C1=CC2=CC(=O)C(C)(OC(=O)c3cnc4ccccc4n3)C(=O)C2=CN1c1ccc(CO)cc1 (stereo unspecified)	PP1 inh 19.7 (no result: ANO1 activ)
COc1ccc(/C=C/c2ccc3cccc(O)c3n2)cc1Br	PP1 inh 17
CCOc1ccc2c(S(=O)(=O)O)cccc2c1[N+](=O)[O-]	none (no result: DNA FID counter, ANO1 block, PP1 inh, PREPL inh, PP5 inh)
CC(C)(C)C(=O)Nc1sc2c(c1C#N)CCC2	none
Cc1cc(NCCCn2ccnc2)n2nc(-c3ccc(Cl)cc3)cc2n1	none
CC(C)[C@@H](NC(=O)C1CCN(C(=O)[C@@H]2CCCN2C(=O)OC(C)(C)C)CC1)C(=O)NCc1ccc(F)cc1	ANO1 activ -24
Cc1cccc(OCC(=O)N(Cc2nnc(-c3ccccc3Cl)o2)C2CC2)c1	ANO1 activ -29 (no result: DNA FID counter, ANO1 block)
COc1ccc(/C=C/C(=O)NCc2cn(C)nc2C)cc1COc1ccc(Cl)cc1Br	ANO1 block 100
Cc1nn(C)c(C(=O)NC(=S)Nc2ccccc2Br)c1Cl	ANO1 activ -6.7
O=C(c1cc(COc2ccc(F)cc2Cl)on1)N1CCC(c2ccncc2)CC1	ANO1 block 25
CCC1CCCCN1S(=O)(=O)c1ccc(C(=O)N(CCCN(C)C)c2nc3cc4c(cc3s2)OCO4)cc1 (stereo unspecified)	DNA FID counter 39
CC1=NN(C(N)=S)C(=O)C1N=Nc1c(Br)cc(Br)cc1Br (stereo unspecified)	ANO1 block 100
COc1cc(C=C(c2nc3ccccc3s2)c2nc3ccccc3s2)ccc1O	ANO1 activ -6.7
CCNC(=O)N(CC)C[C@H]1N[C@@](Cc2ccccc2)(C(=O)OC)[C@H]2C(=O)N(C)C(=O)[C@@H]12	none (no result: DNA FID counter, ANO1 block, PP1 inh, PP5 inh)
Cc1cccc(NC(=S)NNC(=O)c2cccc([N+](=O)[O-])c2)c1	ANO1 block 25
Nc1nc(Cl)cc(N2CCC(c3cc(-c4ccc(Cl)cc4)n[nH]3)CC2)n1	ANO1 block 100
COc1ccccc1OCCCN1C(=O)C(=O)c2cccc(C)c21	none
CCOC(=O)c1c(NC(=O)c2cccs2)sc2c1CCN(C(=O)OCC)C2	none
CC1Sc2ccc(S(=O)(=O)CCC(=O)N3CCN(c4ccccc4F)CC3)cc2NC1=O (stereo unspecified)	none
CN(NS(=O)(=O)c1ccc(Br)cc1)c1nc(C(F)(F)F)nc2ccccc12	ANO1 block 25
COc1cc(NC(=O)COC(=O)Cn2cnc3c2c(=O)n(C)c(=O)n3C)cc(OC)c1	none (no result: DNA FID counter, ANO1 block)
CC1CC(C)CN(S(=O)(=O)c2ccc(C(=O)Nc3nnc(-c4cccs4)o3)cc2)C1 (stereo unspecified)	none
CC/C(=N\NC(=O)c1nnn(-c2nonc2N)c1-c1cccs1)c1ccccc1	none
O=S(=O)(Nc1cccc(-c2ccc(N3CCCCCC3)nn2)c1)c1ccc(C(F)(F)F)cc1	PP1 inh 16.6
Cc1nn(CCc2nn[nH]n2)c2nc(-c3ccc(Br)cc3)cc(C(F)(F)F)c12	ANO1 block 100
CC1CCCC(C)N1C(=C(Cl)Cl)C(=C1SCCS1)[N+](=O)[O-] (stereo unspecified)	ANO1 activ -15
CCC(=O)Oc1ccc(C(CC)C(CC)c2ccc(OC(=O)CC)cc2)cc1 (stereo unspecified)	ANO1 block 100
Cc1nc2nc(-c3ccccc3)cc(=O)n2[nH]1	none
CC(C)(C)C(=O)/C(=C/c1ccncc1)n1cncn1	none
CCCCCn1nc(C(=O)N(CC(C)C)c2c(N)n(CCCC)c(=O)[nH]c2=O)c2ccccc2c1=O	none (no result: DNA FID counter)
COc1ccc(C(=O)Nc2ccc(S(=O)(=O)Nc3cc(C)nc(C)n3)cc2)cc1OC	ANO1 activ -6.7
COc1cccc(N2CCN(CC(=O)Nc3nnc(-c4ccccc4)s3)CC2)c1	ANO1 block 25
C=C[C@H]1CN2CC[C@H]1C[C@H]2[C@H](O)c1ccnc2ccc(OC)cc12	none (no result: DNA FID counter)
O=S(=O)(c1ccc(Br)s1)N1CCN(CCOc2ccccc2)CC1	none (no result: DNA FID counter, ANO1 block)
Cc1ccc(-c2csc3ncnc(SCc4ccc(C(=O)O)cc4)c23)cc1	PP1 inh 16
O=C(NCC(c1cccs1)N1CCOCC1)c1ccc(Cl)nc1 (stereo unspecified)	none (no result: DNA FID counter, ANO1 block)
CCn1c(COc2cccc3ccccc23)nnc1SCC(=O)OC1CCCCC1	ANO1 block 100
CCCCn1c(=O)nc2n(-c3ccccc3C)c3ccccc3cc-2c1=O	ANO1 block 25
CC1CC2OC2CC1COC(=O)C1CC2OC2CC1C (stereo unspecified)	none (no result: DNA FID counter, ANO1 block, PP1 inh, PREPL inh, PP5 inh)
Cc1nn(-c2ccccn2)c2nc(-c3cccs3)cc(C(=O)NCc3ccco3)c12	PP1 inh 17
O=C(CCl)NC(Cc1ccccc1)C(=O)OCC(=O)c1ccc(-c2ccccc2)cc1 (stereo unspecified)	none (no result: DNA FID counter, ANO1 block, PP1 inh, PREPL inh, PP5 inh)
Cc1ccc(S(=O)(=O)N2CCN(C(=O)CCOc3cc(C)ccc3C)CC2)cc1	ANO1 activ -44 (no result: DNA FID counter, ANO1 block)
COc1cnc(-c2cccc(C(F)(F)F)c2)[nH]c1=O	none
CC(C)(C)C(=O)Oc1cccc(Nc2ncnc3ccccc23)c1	ANO1 block 25
COc1cc2nc(CN3CCN(S(=O)(=O)c4ccc(Cl)cc4)CC3)[nH]c(=O)c2cc1OC	ANO1 activ -38.6
Cc1ccc(C(=O)NC(=S)NNC(=O)c2cccc([N+](=O)[O-])c2)cc1	none (no result: PP1 inh, PREPL inh, PP5 inh)
CCN(CC)CCCNC(=O)c1cn(CC)c2ccc(S(=O)(=O)N(C)C3CCCCC3)cc2c1=O	none
